In PubChem BioAssay (NCI):
Compounds without any hit were thinned out: in the full panel of roughly 83,000, 20% have a hit.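 Treatment: one concentration, 48 hours, 96-well format. Scoring: percent growth, with anything below 10 considered active.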 Values without a mark were called inactive. Activity calls are given as the source filed them.

Key:
Test in all cases: NCI-60 one-dose screen, 48 h (100 = growth as untreated, 0 = no growth, -100 = all killed)
Details in all cases: 10 µM
[1] = test system: NCI-H23 lung
[2] = test system: NCI-H226 lung
[3] = test system: NCI-H322M lung
[4] = test system: HOP-62 NSCLC
[5] = test system: NCI-H460 lung
[6] = test system: HOP-92 NSCLC
[7] = test system: NCI-H522 lung
[8] = test system: A549/ATCC NSCLC
[9] = test system: 786-0 renal
[10] = test system: COLO 205 colon
[11] = test system: DU-145 prostate
[12] = test system: MALME-3M melanoma
[13] = test system: MDA-MB-231 breast
[14] = test system: RXF 393 renal
[15] = test system: SF-268 CNS
[16] = test system: SF-295 CNS
[17] = test system: SF-539 CNS
[18] = test system: UACC-257 melanoma
[19] = test system: M14 melanoma

Compound: CC1(C)CC[C@]2(C(=O)O)CC[C@]3(C)C(=CC[C@@H]4[C@@]5(C)C/C(=C/c6ccncc6)[C@H](O)C(C)(C)[C@@H]5CC[C@]43C)[C@@H]2C1
- growth [1]: 37.6%
- growth [2]: 38.2%
- growth [3]: 34%
- growth [4]: 42.1%
- growth [5]: 34%
- growth [6]: 4.52% (active)
- growth [7]: 42.1%
- growth [8]: 19.9%
- growth [9]: 48.4%
- growth [10]: 37.2%
- growth [11]: 57.9%
- growth [12]: 73.1%
- growth [13]: 34.1%
- growth [14]: 24.2%
- growth [15]: 46.9%
- growth [16]: 20.1%
- growth [17]: 27.8%
- growth [18]: 64.3%
- growth [19]: 61.6%

Compound: COc1cc(Cn2c(C(F)(F)F)cc3c(Cl)ncnc32)ccn1
- growth [1]: -66.6% (active)
- growth [2]: 72.2%
- growth [3]: -73.3% (active)
- growth [4]: 32.1%
- growth [5]: 2.75% (active)
- growth [6]: 49.1%
- growth [7]: 56%
- growth [8]: 92.6%
- growth [9]: 93.3%
- growth [10]: 79.9%
- growth [11]: -100% (active)
- growth [12]: 71.2%
- growth [13]: 10.7%
- growth [14]: 32.9%
- growth [15]: -11% (active)
- growth [16]: 95%
- growth [17]: 59.9%
- growth [18]: 30.1%
- growth [19]: -25.6% (active)

Compound: COc1ccc(-c2nc(S(=O)(=O)c3ccccc3)c(S(C)(=O)=O)o2)cc1
- growth [1]: 3.05% (active)
- growth [2]: 74.5%
- growth [3]: 101%
- growth [4]: 96.7%
- growth [5]: 75.9%
- growth [6]: -60.8% (active)
- growth [7]: -97.2% (active)
- growth [8]: 88.7%
- growth [9]: -16.9% (active)
- growth [10]: -85.6% (active)
- growth [11]: -92.8% (active)
- growth [12]: -92.7% (active)
- growth [13]: -76.2% (active)
- growth [14]: -90.8% (active)
- growth [15]: 61.8%
- growth [16]: 87.3%
- growth [17]: -95.9% (active)
- growth [18]: -38.6% (active)
- growth [19]: -24% (active)

Compound: COc1ccc(-c2nc(S(=O)(=O)c3ccc(C)cc3)c(S(C)(=O)=O)o2)cc1
- growth [1]: -78.1% (active)
- growth [2]: 72.1%
- growth [3]: 89.6%
- growth [4]: 84%
- growth [5]: 4.05% (active)
- growth [6]: -75% (active)
- growth [7]: -96.6% (active)
- growth [8]: 81.2%
- growth [9]: -33.4% (active)
- growth [10]: -88.7% (active)
- growth [11]: -99.1% (active)
- growth [12]: -95.5% (active)
- growth [13]: -92.4% (active)
- growth [14]: -95.1% (active)
- growth [15]: -37% (active)
- growth [16]: 78.4%
- growth [17]: -100% (active)
- growth [18]: -84.6% (active)
- growth [19]: -31.9% (active)

Compound: COc1cccc(C(N)=Nc2ccc(OCCCCCCn3cncn3)cc2)c1
- growth [1]: 21.1%
- growth [3]: 60.5%
- growth [4]: 20.7%
- growth [5]: 28.1%
- growth [6]: 79.3%
- growth [7]: -2.45% (active)
- growth [8]: 26.5%
- growth [9]: 40.9%
- growth [11]: 33%
- growth [12]: 43.4%
- growth [13]: 13.6%
- growth [15]: 68.9%
- growth [17]: -31.3% (active)
- growth [18]: 56%
- growth [19]: 9.26% (active)

Compound: Cc1ccc(NC(=O)NCn2c(=O)[nH]c3ccccc3c2=O)cc1
- growth [1]: 53.2%
- growth [2]: 22.5%
- growth [3]: 89.1%
- growth [4]: 44.8%
- growth [5]: 64.7%
- growth [6]: 30.7%
- growth [7]: 73.7%
- growth [8]: 81.1%
- growth [9]: 50.7%
- growth [10]: 115%
- growth [11]: 89%
- growth [12]: 79.3%
- growth [13]: 40.7%
- growth [14]: 30.3%
- growth [15]: 64.3%
- growth [16]: 95%
- growth [17]: 58.2%
- growth [18]: 94.5%
- growth [19]: 79.2%

Compound: CC(=C(c1ccc(OCCN2CCCCC2)cc1)c1ccc(OCCN2CCCCC2)cc1)c1ccccc1
- growth [1]: 47.2%
- growth [2]: 82.4%
- growth [3]: 60.9%
- growth [4]: 10.4%
- growth [5]: 41.6%
- growth [6]: 8.69% (active)
- growth [7]: 64.8%
- growth [8]: 33.3%
- growth [9]: -35.8% (active)
- growth [10]: -83.9% (active)
- growth [11]: 62.5%
- growth [12]: -99.9% (active)
- growth [13]: 4.97% (active)
- growth [14]: -66.2% (active)
- growth [15]: 34.5%
- growth [16]: -57.2% (active)
- growth [17]: -93.3% (active)
- growth [18]: -78.9% (active)
- growth [19]: -47.2% (active)

Compound: Cc1ccc(C(C)C)cc1NC(=O)c1ccccc1O
- growth [1]: 11.8%
- growth [2]: 26.6%
- growth [3]: 55%
- growth [4]: 54.4%
- growth [5]: 30.8%
- growth [6]: -4.4% (active)
- growth [7]: 20.6%
- growth [8]: 47.8%
- growth [9]: 58.8%
- growth [10]: 100%
- growth [11]: 63.3%
- growth [12]: 9.96% (active)
- growth [13]: 65.1%
- growth [14]: 57.3%
- growth [15]: 55.2%
- growth [16]: 61.8%
- growth [17]: 49.5%
- growth [18]: 29%
- growth [19]: 43.2%

Compound: CCOC(=O)C1=C(N)N(c2ccc(Cl)cc2)C2=C(C(=O)CC(C)(C)C2)C1c1ccc(N2CCOCC2)cc1 (stereo unspecified)
- growth [1]: 105%
- growth [2]: 93.6%
- growth [3]: 95.4%
- growth [4]: 118%
- growth [5]: 94%
- growth [6]: 92.9%
- growth [7]: 89.3%
- growth [8]: 90%
- growth [9]: 89.4%
- growth [10]: 99.8%
- growth [11]: 99%
- growth [12]: 93.9%
- growth [13]: 87.3%
- growth [14]: 98.6%
- growth [15]: 89.7%
- growth [16]: 89.3%
- growth [17]: 100%
- growth [18]: 106%
- growth [19]: 103%

Compound: Cc1ccc(C(=O)NCCCNc2nc(Nc3ccc(N4CCN(C)CC4)cc3)nc3ccsc23)cc1
- growth [1]: 53.4%
- growth [2]: 68.7%
- growth [3]: 64.3%
- growth [4]: 73.7%
- growth [5]: 49.2%
- growth [6]: 27.1%
- growth [7]: 73.2%
- growth [8]: 54.5%
- growth [9]: -11.6% (active)
- growth [10]: 32.7%
- growth [11]: 58.7%
- growth [12]: -94.8% (active)
- growth [13]: 44.4%
- growth [14]: -53.1% (active)
- growth [15]: 60.4%
- growth [16]: 44.8%
- growth [17]: -89.9% (active)
- growth [18]: -17.7% (active)
- growth [19]: -7.88% (active)
